In PubChem BioAssay (NCATS):
Where “and” joins values, the source holds several entries; their conditions need not be identical. Equal entries are not always repeated. Results filed as inconclusive are left out. Values without a mark were called inactive. Calls of active or inactive are those of the source. The call rests on the fitted dose curve; in most records, active means well fitted activation curve with a large enough effect; inconclusive means small, poorly fitted or top-dose-only effect; inactive means no such curve, though single readings can be large or run the other way.

target: Cellular tumor antigen p53 (Homo sapiens) (UniProt P04637); assay: Primary qHTS for small molecule compounds that upregulate eGFP-tagged delta133p53alpha (in N-terminal) cells. (AID 2060322); conditions: NCI-H358 eGFP-delta133p53alpha fluorescence, 24 h; activation: hits give high values; further: nearly all actives have a fitted effect of over 75% in size;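 on activation: series mostly up to about 56 µM; 0% = DMSO vehicle and 100% = reference activator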
Sequence (P04637 whole entry, looked up): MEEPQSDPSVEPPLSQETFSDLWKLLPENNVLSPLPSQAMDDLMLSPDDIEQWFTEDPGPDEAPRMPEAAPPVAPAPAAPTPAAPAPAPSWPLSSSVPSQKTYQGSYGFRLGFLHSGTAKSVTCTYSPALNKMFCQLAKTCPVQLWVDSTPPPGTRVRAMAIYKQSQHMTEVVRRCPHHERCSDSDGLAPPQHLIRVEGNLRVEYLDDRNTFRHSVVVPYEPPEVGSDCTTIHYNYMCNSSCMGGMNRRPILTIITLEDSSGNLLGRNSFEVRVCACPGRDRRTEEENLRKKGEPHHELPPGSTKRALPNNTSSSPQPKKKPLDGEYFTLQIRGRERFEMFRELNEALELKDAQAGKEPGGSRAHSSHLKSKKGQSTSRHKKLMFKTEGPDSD
Method in brief: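 NCI-H358 cells pre-induced 24 h with 10 ng/ml doxycycline for eGFP-delta133p53alpha, plated dox-free and exposed 24 h at 37C to titrated compounds. Fixed, Hoechst-stained; gated GFP peak intensity by laser scanning cytometry, normalized to DMSO (0%) and 57.5 uM 5-azacytidine (100%).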
Potency means the concentration at half of the fitted maximal effect.

SMILES | activation | Potency
CCCC1O[C@@H]2C[C@H]3[C@@H]4CCC5=CC(=O)C=C[C@]5(C)[C@H]4[C@@H](O)C[C@]3(C)[C@]2(C(=O)CO)O1 (stereo not given in full) | -22.8% | –
O=c1[nH]cc(F)c(=O)[nH]1 | -32.6% and 6.33% | –
Nc1nc2ccc(OC(F)(F)F)cc2s1 | -8.55% and 47.5% | –
N[C@H](CCCP(=O)(O)O)C(=O)O | -16.6% | –
COC(=O)[C@@]1(c2ccc(C)cc2)C[C@H]1CN1CCC(O)(c2ccccc2)CC1 | 0.477% | –
COc1ccc(CCC(=O)c2c(O)cc(O[C@@H]3O[C@H](CO)[C@@H](O)[C@H](O)[C@H]3O[C@@H]3O[C@@H](C)[C@H](O)[C@@H](O)[C@H]3O)cc2O)cc1O | 8.33% | –
CN1CCN(c2nc3cc(C(F)(F)F)ccc3n3cccc23)CC1 | -11.1% | –
O=[N+]([O-])c1cccc2c(Br)[nH]nc12 | -55.3% | –
NC(N)=NCCC[C@H](NC(=O)c1sccc1NS(=O)(=O)c1cccc2nsnc12)C(=O)O | -11.5% | –
CC(C)(C)c1ccc(C(=O)CCCN2CCC(OC(c3ccccc3)c3ccccc3)CC2)cc1 | -44.6% | –
C#CC(=O)N(c1ccc(OC)cc1OC)C(C(=O)NCC(=O)OCC)c1cccs1 (stereo not given) | – | 7.57 µM (active)
OC(CCN1CCCCC1)(c1ccccc1)C1CC2C=CC1C2 (stereo not given) | -27.6% and 6.19% and -26.9% | –
CCOC(=O)c1ncn2c1CN(C)C(=O)c1cc(F)ccc1-2 | -0.975% and -12.6% and 1.77% | –
COc1cc(O)c2c(c1)C1OC1C[C@H](O)[C@H](O)C(=O)/C=C\C[C@H](C)OC2=O (stereo not given in full) | – | 21.3 µM (active)
O=c1c(O)c(-c2ccc(O)c(O)c2)oc2cc(O)cc(O)c12 | -2.54% and -9.6% and 3.95% | –
CN1CCN(CCCN2c3ccccc3Sc3ccc(C(F)(F)F)cc32)CC1 | -19.8% and -3.33% and -47.4% | –
COc1ccc(CCN(C)CCCC(C#N)(c2ccc(OC)c(OC)c2)C(C)C)cc1OC (stereo not given) | -12.4% and 7.69% | –
CCOC(=O)C(C)(C)Oc1ccc(Cl)cc1 | 14.3% and -37.9% and -27.7% | –
CN(C)CCCN1c2ccccc2CCc2ccc(Cl)cc21 | 5.09% and -16.2% | –
O=Nc1c(-c2c(O)[nH]c3cc(Br)ccc23)[nH]c2ccccc12 | 17.1% and -39.3% | –

SMILES | activation | Potency
NC(=O)OCC(COC(N)=O)c1ccccc1 | -10.4% and 18.4% and 1.5% | –
COc1cc2c3c(cc4ccccc4c3c1O)NC2=O | -8.93% | –
OC[C@H]1O[C@@H](n2cnc3c(NC4CCCC4)ncnc32)[C@H](O)[C@@H]1O | -30.9% | –
OCCN1CCN(CCCN2c3ccccc3Sc3ccc(C(F)(F)F)cc32)CC1 | 21.2% and 6.21% and -4.78% | –
CCCCOC(=O)NS(=O)(=O)c1sc(CC(C)C)cc1-c1ccc(Cn2c(CC)nc3c(C)cc(C)nc32)cc1 | -46.4% | –
c1ccc2c(c1)CCC[C@H]2Nc1nc2ccccc2[nH]1 | 27.9% | –
O=C(Nc1nc2ccccc2n1CCN1CCOCC1)c1cccc([N+](=O)[O-])c1 | 5.07% and -24.4% | –
CCC(C)N(C)C(=O)c1cc2ccccc2c(-c2ccccc2Cl)n1 (stereo not given) | 12.4% and -31.8% | –
O=c1[nH]ccc2c(O)cccc12 | -33.7% | –
C[C@H]1CC2C3CCC4=CC(=O)C=C[C@]4(C)[C@@]3(Cl)[C@@H](O)C[C@]2(C)[C@@]1(O)C(=O)CO (stereo not given in full) | -21.3% | –
CN1C2CCC1CC(OC(c1ccccc1)c1ccccc1)C2 (stereo not given) | -19.6% | –
NC(CO)C(=O)NNCc1ccc(O)c(O)c1O (stereo not given) | -10.9% and -15.4% and 9.06% | –
NC(=O)c1cccc(N)c1 | 7.85% | –
CC1CCN(CC[C@H]2CCCN2S(=O)(=O)c2cccc(O)c2)CC1 | -4.01% | –
CCc1cccc(N(C)C(N)=Nc2cccc3ccccc23)c1 | 19.2% | –
NC(=O)c1ccc2[nH]ccc2c1 | 3.04% | –
NC(=NCc1ccccc1)NC(=O)c1nc(Cl)c(N)nc1N | 0.24% and 2.72% | –
CCCCC1CCN(CCCN2C(=O)CCc3ccccc32)CC1 | -5.25% | –
O=C(c1ccccc1)c1ccc2n1CCC2C(=O)O (stereo not given) | -6.21% and -3.1% | –
O=P(O)(O)C(Cl)(Cl)P(=O)(O)O | -11.2% | –
